The results in this text go back to PubChem BioAssay AID904 (National Center for Advancing Translational Sciences (NCATS), 2007).

Hit rate of the full screen: of about 55,000 compounds, about 530 (0.96%) were called active. Another 7% or so got no clear call; they are omitted. The full list was thinned out, with actives kept by preference. Values without a mark were called inactive. Calls come from the whole dose curve; as a rule, active = well fitted cell-killing curve with a large enough effect; inconclusive = small, poorly fitted or top-dose-only effect; inactive = no such curve, though single readings can be large or run the other way.
Potency is the fitted concentration of half-maximal effect.

The assay can be described thus: qHTS Screen for Compounds that Selectively Target Cancer Cells with p53 Mutations: Cytotoxicity of p53 Null Cells at the Nonpermissive Temperature.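 For activity, negative = cell killing: 0% = DMSO only and -100% = full killing by 100 µM tamoxifen.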 Note: nearly all actives have a fitted effect of over 50% in size. Particulars: H1299 p53-null (neo) cells, 39C, ATPlite viability, 24 h; series mostly up to 46.1 µM; activity, negative = cell killing: at the top concentration. The source says: NIH Chemical Genomics Center [NCGC] NIH Molecular Libraries Screening Centers Network [MLSCN] MLSCN Grant: 1 X01 MH079844-01 Assay Submitter (PI): Dr. SUN, YI, University of Michigan NCGC Assay Overview: Synthetic Lethal Screen for Compounds to Kill Cancer Cells with p53 Mutation. Tumor suppressor gene p53 serves as a major cellular barrier against tumorigenesis. […] The goal of this screening is to identify small molecule probes that selectively kill cancer cells with mutations in p53. This screening was carried out using two lines of H1299 lung cancer cells. The H1299-p53 A138V line express a temperature sensitive p53 mutant (p53ts) in which the mutant p53 protein (A138V) is in the mutant confirmation when grown at 39C (the nonpermissive temperature) and in the wild type conformation when grown at 32C (the permissive temperature). A H1299-neo line (p53 null) grown at both 39C and 32C were used as counter-screens to filter out false positive associated with temperature shifting. The small molecular compounds that selectively target mutant p53-containing cancer cells were selected as candidate probes for further study. A cytotoxicity assay based on the measurement of ATP contents in cells was used in this screen. Concentration-responses of all the compounds in the library collection were determined in qHTS using the cell lines and temperature conditions as above.
NCGC Assay Protocol Summary: Both the H1299-p53A138V and H1299-neo cell lines were provided by Dr.Yi Sun, a PI at the University Michigan. The cells were maintained and cultured at 37C. The resuspended frozen cells were used to plate the cells in the 1536-well assay plates at a density of 600 cells per well in 5 ul medium. The assay plates with the cells were incubated at 37C for 16 to 30 hours before the experiments. The library compounds in DMSO solution were added to the cells in assay plates and incubated 24 hours at 39C (for mutant p53 conformation) or 32C (for normal p53 conformation as control). An ATP_lite assay kit (PerkinElmer) was used to determine the cell viability. Tomaxifen (100uM) was used as the positive control for cell killing. Data were normalized to the controls for basal activity (DMSO only) and 100% killing (100uM tamoxifen). AC50 values were determined from concentration-response data modeled with the standard Hill equation. P53 assay protocol: 1. Reagent; 5 uL H1299-p53A138V or H1299-neo cell cells/well 2. Time; overnight; 37C incubation 3. Compounds; 23 nL; 5.9 nM to 46 uM 4. Controls; 23 nL; Tamoxifen 100 uM 5. Time; 24 hr; 39C incubation 6. Reagent; 3 uL; ATP_Lite reagent 7. Time; 20 min; Room Temperature 8. Detection; Luminescence; Viewlux plate reader Keywords: p53, synthetic lethal, cancer, cell viability, cytotoxicity, H1299 cell line, luminescence, MLSMR, MLSCN, NIH Roadmap, qHTS, NCGC
A general note: Quantitative high-throughput screening tests each substance at several concentrations.
With `O=C(Nc1c2c(nc3ccccc13)CCCC2)c1ccccc1Br`, the “activity, negative = cell killing” value is 12.7%.
Same read-out and setting: for `CSc1ccccc1NC(=O)CCS(=O)(=O)c1nc(-c2cccs2)cc(C(F)(F)F)n1` the value was 133%; for `Cc1ccc(C)c(Cn2c(CCCNC(=O)C3CCCCC3)nc3ccccc32)c1`, 9.17%.
The same measure, in the same setting: under `CCOc1ccc(NC(=O)c2cnn(-c3ccccc3)c2-n2cccc2)cc1` stands 59.1%; under `O=C(COC(=O)CSc1nnc(-c2ccc(Cl)cc2)o1)Nc1cc(Cl)cc(Cl)c1`, 0.272%.
For the compound `Cc1ccc(NC(=O)C2CCN(S(=O)(=O)c3cc(-c4noc(C)n4)ccc3C)CC2)c(C)c1`, the “activity, negative = cell killing” value was 16.7%.
Regarding `CCc1ccc(CNC(=O)C2CCN(c3nn4cc(-c5ccc(F)cc5)nc4s3)CC2)cc1`, the “activity, negative = cell killing” value was -5.73%.
As to `COc1ccc(-c2cc3ccc(OCc4nn[nH]n4)cc3oc2=O)cc1`, the Potency was 10 µM (active).
Regarding `COc1ccc(Nc2cc(C(=O)NCCCN(C)c3ccccc3)c3ccccc3n2)c(OC)c1`, the “activity, negative = cell killing” value was 31.5%.
Still for that read-out and setting: for `Cc1ccc2nc(CN3CCN(S(=O)(=O)c4ccc(C)c(C)c4)CC3)oc2c1` the value was -11.2%.
Still for that read-out and setting: under `O=C(COc1nc2ccccc2nc1N1CCOCC1)NCC(F)(F)F` stands -2.52%; under `COc1ccc(-c2nn(CC(=O)Nc3ccccc3F)c3c2cnc2ccc(F)cc23)cc1`, -18%.
Still for that read-out and setting: for `CCCn1ccc2c(OCC(=O)NCc3ccc(F)cc3)cccc2c1=O` the value was -11.4%; for `O=[N+]([O-])c1ccc(N2CCN(S(=O)(=O)c3ccccc3)CC2)cc1N1CCc2ccccc2C1`, 39.8%.
As to `Cc1c(NC(=O)C(C)(C)C)cccc1-c1nc2ccccc2s1`, the Potency was 15.8 µM (active).
On to `Cc1cc[n+](-c2[nH]c(=O)sc2/C=N/NC(=O)c2ccccc2[O-])cc1C`, for which the “activity, negative = cell killing” value was 21.4%.
Same read-out and setting: for `CCCn1c(SCC(=O)Nc2ccc(C)c(S(=O)(=O)N3CCOCC3)c2)n[nH]c1=O` the value was 11.9%.
On the same count and under the same terms, under `CCOCN(C(=O)Cn1c(C(C)O)nc2ccccc21)c1c(C)cccc1CC` (stereo not drawn) stands 21.6%.
As for `COc1ccc(CCNc2nc(-c3ccc(F)cc3)cc(C(F)(F)F)n2)cc1OC`, the “activity, negative = cell killing” value was -13.6%.
Still for that read-out and setting: under `CC(=O)c1sc(N2C(=O)c3oc4ccccc4c(=O)c3C2c2ccc(C)cc2)nc1C` (stereo not drawn) stands -20.5%; under `COc1ccc(OCC(=O)Nc2cccc(C(=O)OCc3cc(=O)n4nc(C)sc4n3)c2)cc1`, -1.29%; under `COc1ccc2cc(-c3nc(Cl)c4c5c(sc4n3)CC(C)CC5)c(=O)oc2c1` (stereo not drawn), -14.6%.
Same read-out and setting: under `O=C(Cc1ccc(Cl)cc1)NCC(c1cccs1)S(=O)(=O)c1ccc(Cl)cc1` (stereo not drawn) stands 18.8%.
The same measure, in the same setting: under `Cc1ccccc1C(=O)Nc1cc(C)c(O)c(-c2nc3ccccc3o2)c1` stands -18%; under `CCN1C(=O)c2ccccc2Sc2ccc(NC(=O)Cc3ccc(OC)cc3)cc21`, -3.19%; under `CC1=C(c2ccc(Cl)cc2)S(=O)(=O)N=C1N1CCN(c2cc(C)ccc2C)CC1`, -12.3%.
`COc1cc(C(=O)Nc2ccc(-n3c(C)nc4ccccc4c3=O)cc2)cc(OC)c1OC`: the “activity, negative = cell killing” value was 19%.
On the same count and under the same terms, for `O=C(Cn1c(=O)nc(-c2ccccc2)c2cc(Cl)ccc21)NCc1ccc(Cl)cc1` the value was -21.4%.
